Measurements from the supplement of paper PMC10849652.
The full data set covers some 7,900 targets. This sample favours those with a hit. About 0.6% of all pairs of compound and target were hits. Values without a mark were called inactive.

These targets were tested with FC(F)(F)c1ccc(/C=C/c2nc(COc3ccc(CCCCn4ccnn4)cc3)co2)cc1 [mubritinib] (assay: log2 fold change, soluble protein after heating vs DMSO (PISA); higher = thermal stabilisation; K562 cells, 10 uM, 30 min; active = over 0.2 and 3.5 SD of the protein, either way, in both replicates (recomputed)).
Procedure, shortened: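 K562 cells at 2×10^6 cells/mL were treated for 30 min with 10 μM compound, and aliquots were heated for 3 min over 48°C-58°C before pooling. Extraction used PBS with 0.5% NP-40 at 4°C, and soluble protein was the supernatant after 21,000xg for 90 min, measured by TMTpro 16plex LC-MS/MS with channel sums equalised. Thermal stability values, relative to control samples and from duplicates, are log2 fold changes.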

Chain of UniProt P35610 (P35610 whole entry, looked up): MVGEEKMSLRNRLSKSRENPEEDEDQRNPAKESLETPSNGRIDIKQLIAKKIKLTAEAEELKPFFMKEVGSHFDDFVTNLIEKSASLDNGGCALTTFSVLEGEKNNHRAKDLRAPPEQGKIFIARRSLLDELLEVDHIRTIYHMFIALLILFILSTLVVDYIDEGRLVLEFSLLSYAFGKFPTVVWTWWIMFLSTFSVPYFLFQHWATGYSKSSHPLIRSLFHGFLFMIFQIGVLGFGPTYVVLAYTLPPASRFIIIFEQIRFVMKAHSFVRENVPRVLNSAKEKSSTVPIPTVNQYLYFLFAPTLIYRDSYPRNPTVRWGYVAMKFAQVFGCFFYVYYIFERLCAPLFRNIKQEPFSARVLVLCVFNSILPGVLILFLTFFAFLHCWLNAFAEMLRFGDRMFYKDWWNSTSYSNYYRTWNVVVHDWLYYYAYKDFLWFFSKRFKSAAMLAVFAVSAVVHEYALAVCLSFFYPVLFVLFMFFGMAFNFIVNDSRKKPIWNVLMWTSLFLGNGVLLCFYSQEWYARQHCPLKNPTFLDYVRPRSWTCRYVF
Chain of UniProt Q6ZRS2 (Q6ZRS2 whole entry, looked up): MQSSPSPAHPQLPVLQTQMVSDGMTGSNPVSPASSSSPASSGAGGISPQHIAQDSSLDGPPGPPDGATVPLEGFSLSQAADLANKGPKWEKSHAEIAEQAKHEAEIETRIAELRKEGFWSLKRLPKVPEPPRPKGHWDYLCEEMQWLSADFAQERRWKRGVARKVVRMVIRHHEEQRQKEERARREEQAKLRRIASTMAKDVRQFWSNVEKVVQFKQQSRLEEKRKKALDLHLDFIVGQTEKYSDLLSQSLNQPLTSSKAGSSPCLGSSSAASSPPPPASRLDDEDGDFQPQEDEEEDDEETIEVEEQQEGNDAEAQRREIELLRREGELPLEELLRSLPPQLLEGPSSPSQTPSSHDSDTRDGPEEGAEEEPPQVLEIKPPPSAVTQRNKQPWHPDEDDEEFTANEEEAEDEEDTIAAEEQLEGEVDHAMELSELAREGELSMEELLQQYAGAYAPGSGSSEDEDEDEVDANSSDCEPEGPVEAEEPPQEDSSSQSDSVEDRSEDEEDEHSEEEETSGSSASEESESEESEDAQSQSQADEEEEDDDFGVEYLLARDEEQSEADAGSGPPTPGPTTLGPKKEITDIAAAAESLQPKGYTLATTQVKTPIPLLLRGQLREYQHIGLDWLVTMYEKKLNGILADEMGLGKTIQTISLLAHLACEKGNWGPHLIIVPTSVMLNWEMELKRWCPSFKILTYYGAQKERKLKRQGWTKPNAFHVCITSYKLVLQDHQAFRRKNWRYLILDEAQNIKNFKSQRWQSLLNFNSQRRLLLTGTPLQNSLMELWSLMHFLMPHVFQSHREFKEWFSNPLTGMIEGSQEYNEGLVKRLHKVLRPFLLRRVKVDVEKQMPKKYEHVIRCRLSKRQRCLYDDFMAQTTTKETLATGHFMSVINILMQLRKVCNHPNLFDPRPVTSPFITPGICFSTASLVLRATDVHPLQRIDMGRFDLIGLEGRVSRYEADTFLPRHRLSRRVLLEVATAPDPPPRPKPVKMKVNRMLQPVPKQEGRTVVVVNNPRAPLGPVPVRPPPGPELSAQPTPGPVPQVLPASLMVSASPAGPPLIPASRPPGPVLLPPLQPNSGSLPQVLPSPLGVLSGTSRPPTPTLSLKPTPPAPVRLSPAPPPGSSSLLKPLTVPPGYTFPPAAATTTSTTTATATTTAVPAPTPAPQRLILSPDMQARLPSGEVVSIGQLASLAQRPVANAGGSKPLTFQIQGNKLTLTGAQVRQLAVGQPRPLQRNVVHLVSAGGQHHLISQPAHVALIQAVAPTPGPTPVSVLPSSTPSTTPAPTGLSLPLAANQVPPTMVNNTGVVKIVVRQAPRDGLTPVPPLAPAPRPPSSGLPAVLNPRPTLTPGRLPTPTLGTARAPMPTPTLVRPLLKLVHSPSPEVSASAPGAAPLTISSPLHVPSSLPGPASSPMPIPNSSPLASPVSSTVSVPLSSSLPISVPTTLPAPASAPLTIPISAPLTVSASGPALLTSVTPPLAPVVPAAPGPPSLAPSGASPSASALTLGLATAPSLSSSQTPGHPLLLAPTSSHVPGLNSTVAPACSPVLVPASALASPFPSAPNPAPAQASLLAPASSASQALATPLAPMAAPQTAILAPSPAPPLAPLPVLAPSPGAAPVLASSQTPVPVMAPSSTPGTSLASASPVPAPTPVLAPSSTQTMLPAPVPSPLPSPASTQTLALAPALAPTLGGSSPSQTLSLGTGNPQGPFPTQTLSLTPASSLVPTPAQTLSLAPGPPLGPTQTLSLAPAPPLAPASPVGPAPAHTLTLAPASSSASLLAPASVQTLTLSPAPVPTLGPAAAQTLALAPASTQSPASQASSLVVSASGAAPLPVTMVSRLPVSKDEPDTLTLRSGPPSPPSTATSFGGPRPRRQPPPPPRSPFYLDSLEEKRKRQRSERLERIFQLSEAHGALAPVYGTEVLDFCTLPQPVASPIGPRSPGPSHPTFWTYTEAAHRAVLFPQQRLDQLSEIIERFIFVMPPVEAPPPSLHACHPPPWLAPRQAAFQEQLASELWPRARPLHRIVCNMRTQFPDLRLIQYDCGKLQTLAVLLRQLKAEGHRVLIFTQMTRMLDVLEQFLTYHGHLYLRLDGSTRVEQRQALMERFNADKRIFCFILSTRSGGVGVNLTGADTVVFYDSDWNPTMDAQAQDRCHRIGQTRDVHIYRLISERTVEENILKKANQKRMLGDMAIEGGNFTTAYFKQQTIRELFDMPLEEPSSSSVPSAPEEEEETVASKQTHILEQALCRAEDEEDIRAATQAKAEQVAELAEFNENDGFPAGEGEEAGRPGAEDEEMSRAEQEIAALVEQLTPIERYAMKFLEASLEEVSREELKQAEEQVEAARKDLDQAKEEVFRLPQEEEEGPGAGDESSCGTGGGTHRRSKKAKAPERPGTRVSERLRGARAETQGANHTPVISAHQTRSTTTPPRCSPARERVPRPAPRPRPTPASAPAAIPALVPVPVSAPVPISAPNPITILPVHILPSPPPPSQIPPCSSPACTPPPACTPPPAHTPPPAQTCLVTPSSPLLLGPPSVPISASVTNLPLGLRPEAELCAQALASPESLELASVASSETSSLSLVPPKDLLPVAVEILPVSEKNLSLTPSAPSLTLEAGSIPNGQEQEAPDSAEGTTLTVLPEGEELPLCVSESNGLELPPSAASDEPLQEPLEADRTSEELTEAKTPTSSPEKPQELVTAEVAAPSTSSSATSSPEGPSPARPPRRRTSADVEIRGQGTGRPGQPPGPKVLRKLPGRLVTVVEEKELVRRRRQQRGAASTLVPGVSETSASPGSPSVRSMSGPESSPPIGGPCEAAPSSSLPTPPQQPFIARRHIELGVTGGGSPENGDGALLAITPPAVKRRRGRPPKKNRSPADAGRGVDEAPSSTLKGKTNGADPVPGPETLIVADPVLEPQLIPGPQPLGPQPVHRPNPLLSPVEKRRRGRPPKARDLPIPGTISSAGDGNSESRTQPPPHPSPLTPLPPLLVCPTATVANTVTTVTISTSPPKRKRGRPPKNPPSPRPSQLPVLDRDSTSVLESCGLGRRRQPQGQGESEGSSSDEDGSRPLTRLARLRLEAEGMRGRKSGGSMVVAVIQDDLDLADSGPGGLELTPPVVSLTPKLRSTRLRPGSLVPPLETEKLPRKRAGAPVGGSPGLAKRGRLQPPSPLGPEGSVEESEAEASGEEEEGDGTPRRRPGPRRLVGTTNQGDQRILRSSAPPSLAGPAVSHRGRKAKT
Chain of UniProt Q92544 (Q92544 whole entry, looked up): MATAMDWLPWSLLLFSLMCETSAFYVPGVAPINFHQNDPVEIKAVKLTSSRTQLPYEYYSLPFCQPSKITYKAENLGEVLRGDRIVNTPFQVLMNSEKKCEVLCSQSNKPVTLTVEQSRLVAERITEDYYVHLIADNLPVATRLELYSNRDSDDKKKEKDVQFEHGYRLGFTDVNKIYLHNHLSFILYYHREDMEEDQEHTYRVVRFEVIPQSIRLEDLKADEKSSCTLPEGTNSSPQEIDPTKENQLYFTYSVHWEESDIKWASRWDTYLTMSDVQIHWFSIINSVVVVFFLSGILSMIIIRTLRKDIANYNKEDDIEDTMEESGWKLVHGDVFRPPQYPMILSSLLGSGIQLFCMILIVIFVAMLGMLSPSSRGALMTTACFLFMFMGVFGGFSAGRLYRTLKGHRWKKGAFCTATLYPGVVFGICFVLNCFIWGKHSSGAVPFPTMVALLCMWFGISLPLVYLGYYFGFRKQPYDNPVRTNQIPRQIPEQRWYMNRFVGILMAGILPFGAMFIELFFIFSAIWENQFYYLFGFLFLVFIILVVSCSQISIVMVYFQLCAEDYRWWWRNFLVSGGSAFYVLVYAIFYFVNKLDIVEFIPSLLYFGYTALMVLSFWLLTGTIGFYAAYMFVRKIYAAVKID
Chain of UniProt P36897 (P36897 whole entry, looked up): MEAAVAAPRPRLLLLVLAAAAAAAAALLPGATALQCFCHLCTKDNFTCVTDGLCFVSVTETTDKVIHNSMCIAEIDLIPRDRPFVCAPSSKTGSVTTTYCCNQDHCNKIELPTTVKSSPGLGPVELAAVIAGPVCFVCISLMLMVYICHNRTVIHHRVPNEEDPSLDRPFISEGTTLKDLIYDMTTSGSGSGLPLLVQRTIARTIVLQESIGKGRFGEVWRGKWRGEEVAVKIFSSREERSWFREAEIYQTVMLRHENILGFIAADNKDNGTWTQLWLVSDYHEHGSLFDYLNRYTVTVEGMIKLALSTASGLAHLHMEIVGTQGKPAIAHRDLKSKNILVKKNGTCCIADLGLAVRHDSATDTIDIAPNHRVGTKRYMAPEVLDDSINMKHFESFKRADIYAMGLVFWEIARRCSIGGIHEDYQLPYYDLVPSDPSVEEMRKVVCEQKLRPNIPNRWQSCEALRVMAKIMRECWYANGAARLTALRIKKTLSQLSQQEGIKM
Chain of UniProt Q9BYN0 (Q9BYN0 whole entry, looked up): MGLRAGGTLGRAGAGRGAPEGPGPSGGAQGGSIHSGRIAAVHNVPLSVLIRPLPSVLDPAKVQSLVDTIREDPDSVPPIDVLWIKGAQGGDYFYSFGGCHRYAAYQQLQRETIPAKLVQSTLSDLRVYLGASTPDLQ

Row | Target | log2 fold change
1 | SYNE2 isoform 2 (UniProt Q8WXH0) | 0.233
2 | SPAG9 (UniProt O60271) | 0.054
3 | SRFBP1 (UniProt Q8NEF9) | -0.129
4 | SMC5 (UniProt Q8IY18) | -0.004
5 | SLC38A7 (UniProt Q9NVC3) | -0.007
6 | SLC30A10 (UniProt Q6XR72) | -0.007
7 | TK1 (UniProt K7ERV3) | 0.037
8 | SMCHD1 (UniProt A6NHR9) | -0.136
9 | SLC44A2 isoform 2 (UniProt Q8IWA5) | 0.045
10 | SYNE1 (UniProt Q8NF91) | 0.182
11 | TENT5C (UniProt Q5VWP2) | 0.014
12 | SRCAP (UniProt Q6ZRS2) | 0.05
13 | TBC1D20 isoform 3 (UniProt Q96BZ9) | 0.129
14 | STK11IP (UniProt Q8N1F8) | -0.071
15 | SMAD2 (UniProt Q15796) | 0.022
16 | STXBP2 isoform 3 (UniProt Q15833) | 0.164
17 | SPIRE1 (UniProt Q08AE8) | 0.098
18 | TGFBR1 isoform 2 (UniProt P36897) | -0.113
19 | STK38L (UniProt Q9Y2H1) | 0.081

Row | Target | log2 fold change
20 | STARD3 (UniProt Q14849) | -0.067
21 | SRC isoform 2 (UniProt P12931) | 0.031
22 | SRSF6 (UniProt Q13247) | -0.014
23 | TEX30 (UniProt Q5JUR7) | 0.033
24 | TFAM (UniProt Q00059) | -0.068
25 | SLC39A11 (UniProt Q8N1S5) | -0.005
26 | TM9SF4 (UniProt Q92544) | 0.007
27 | SLC25A38 (UniProt Q96DW6) | 0.052
28 | SSBP4 (UniProt Q9BWG4) | 0.066
29 | TAOK3 (UniProt Q9H2K8) | 0.018
30 | SRI (UniProt P30626) | 0.01
31 | SNX15 (UniProt Q9NRS6) | -0.063
32 | SRXN1 (UniProt Q9BYN0) | 0.127
33 | STX7 (UniProt O15400) | 0.007
34 | SMARCA4 (UniProt P51532) | 0.101
35 | TACC2 (UniProt O95359) | -0.006
36 | SOAT1 (UniProt P35610) | 0.096
37 | SP1 (UniProt P08047) | -0.023
